# PubChem BioAssay (NCATS)
# Inconclusive results are not listed. Unmarked numbers belong to inactive results. Calls follow the shape of the full dose curve.
# Test: Cell Viability - BJ (AID 421);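 also: cells exposed to compound for 40 hours at 37 °C before readout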
# Conditions: BJ fibroblast viability, qHTS
# Source text: NIH Chemical Genomics Center [NCGC]
# NIH Molecular Libraries Screening Centers Network [MLSCN]
# National Institutes of Environmental Health Sciences [NIEHS]
# National Toxicology Program [NTP]
# We have developed a 1536-well cell-based assay for quantitative high throughput screening (qHTS) against a number of cell lines to determine in vitro cytotoxicity of small molecules. This particular assay uses the BJ cell line from ATCC which is derived from normal human foreskin fibroblasts.
# NCGC Assay Protocol Summary:
# The CellTiter-Glo luminescent cell viability assay (Promega) is a homogeneous method to measure the number of viable cells in culture. The end point readout of this assay is based on quantitation of intracellular ATP, an indicator of metabolic activity, using the luciferase reaction. Luciferase catalyzes the oxidation of beetle Luciferin to oxyluciferin and light in the presence of ATP. The luminescent signal is proportional to amount of ATP present.
# Using the CellTiter-Glo luminescent cell viability assay, the amount of cellular ATP was measured in the BJ cell line with complete culture medium following compound treatment for 40 hours. The assay was performed in opaque white Kalypsys 1536-well plates. In the screen, tamoxifen and doxorubicin were used as positive controls. Library compounds were measured for their ability to cause acute toxicity in the cell line, as reflected by a decrease in intracellular ATP levels, in a concentration-dependent manner. Data were normalized to the controls for basal activity (DMSO only) and 100% inhibition (100 uM tamoxifen). AC50 values were determined from concentration-response data modeled with the standard Hill equation.
# qHTS protocol fo CellTiter Glo BJ cellular assay
# [Step] [Parameter] [Value] [Description]
# 1. Reagent; 5 uL; 1500 BJ cells/well
# 2. Time; 5 hr; 37 °C incubation
# 4. Controls; 23 nL; Tamoxifen 0.34 uM to 100 uM & Doxorubicin 0.02 nM to 100 uM
# 5. Time; 40 hr; 37 °C incubation
# 6. Reagent; 5 uL; CellTiter Glo reagent
# 7. Time; 20 min; Room Temperature
# 8. Detection; Luminescence; Viewlux plate reader
# Keywords: cell viability, cytotoxicity, BJ cell line, luminescence, NTPHTS, NTPHTS_NCGC, NIEHS, EPA, DSSTox, MLSMR, MLSCN, NIH Roadmap, qHTS, NCGC
# Potency is read from the fitted curve at half-maximal effect.
row,SMILES,Potency [µM]
1,CC(=O)Nc1ccc(C(=O)O)cc1,> 92
2,CC1CC(OC(=O)c2ccccc2O)CC(C)(C)C1 (configuration not stated),> 92
3,CCCCCCCC(=O)OCC(COC(=O)CCCCCCC)OC(=O)CCCCCCC,> 92
4,Cc1cc(=O)[nH]c(=S)[nH]1,> 92
5,C=CCNC(N)=S,> 92
6,CCCCOC(=O)c1ccc(N)cc1,> 92
7,Nc1ccc(S(=O)(=O)c2ccc(N)cc2)cc1,> 92
8,Cc1cc(C)nc(NS(=O)(=O)c2ccc(N)cc2)n1,> 92
9,CC(=O)OCC(COC(C)=O)OC(C)=O,> 92
10,COc1ccc(O)cc1,> 92
11,O=C1c2cccc(O)c2C(=O)c2c(O)cccc21,> 92
12,CC(=O)Nc1ccccc1,> 92
13,O=C(O)CCCCC1CCSS1 (configuration not stated),> 92
14,CCCCCC(N)=O,> 92
15,CC(=O)NS(=O)(=O)c1ccc(N)cc1,> 92
16,CCCC(O)C(CC)CO (configuration not stated),> 92
17,CCN(CC)C(=O)c1cccc(C)c1,> 92
18,Cc1c(N(C)C)c(=O)n(-c2ccccc2)n1C,> 92
19,O=C(c1ccccc1)C(O)c1ccccc1 (configuration not stated),> 92
20,O=C1C(c2[nH]c3ccccc3c2O)=Nc2ccccc21,> 92
21,CC(=O)Nc1cccc(O)c1,> 92
22,FC(F)(F)C(Cl)Br (configuration not stated),> 92
